HSF1 activator – HSF-1 activators, primary screen, NIH3T3-HGL cells, MG132 stress, luminescence, single point; NIH3T3-HGL HSF-1 luciferase reporter, 8 h; 100% = twice DMSO control signal; activation, % at 9 µM; actives 1.7% (n = 300,000); AID 504408, 2011;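 active = mean replicate activation of at least 50% with a set share of replicates each reaching 50%; inconclusive = only one of those two conditions met; inactive = mean below 50% and too few replicates reaching it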;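 note: 0% = median of the neutral control wells and 100% = twice that signal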
esBAF inh – Bmi1 luciferase reporter increase in mESCs, primary screen, esBAF inhibitor project, mouse ES cells, Bmi1 luciferase knock-in, single point | 24 h; 100% = twice the neutral-well signal | actives 2% (n = 350,000) | reporter increase, % at 12.5 µM | AID 602393, 2012; in the data active = activation above about 40%; inconclusive = no clear call, values can overlap the other calls;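 note: 0% = median of the plate's neutral control wells and 100% = double that signal; a rise in the Bmi1 reporter signal indicates esBAF inhibition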
Wnt act – Wnt/beta-catenin pathway activators, primary screen, cell-based, plate reader, single point; Wnt/beta-catenin reporter cell assay, activator; activation, % at 9.35 µM; actives 1.2% (n = 300,000); AID 743398, 2014; in the data active = activation above about 30%, passing the limit was not always enough; inconclusive = no clear call, values can overlap the other calls;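 note: 0% = neutral control wells and 100% = positive control wells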
HSF1 inh – HSF1 inhibitors in luciferase reporter cells, primary screen, cell-based, NIH3T3, luminescence. NIH3T3-HGL HSE-luciferase, MG132-induced, luminescence 8 h; active compounds read low. activity change, negative = inhibition, % at 7.5 µM (by protocol). actives 0.77% (n = 300,000). AID 2098, 2009;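 active = more than half of replicate wells show activity change below -50%, luminescence cut by over half; inconclusive = some wells, but at most half, below -50%; inactive = no replicate well below -50%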;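 note: luciferase reports HSF-1 transcriptional activity via heat shock element; 0% = median of DMSO wells and -100% = zero luminescence signal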
MITF act – activators of MITF-driven TRPM1 promoter reporter, primary screen, cell-based, SK-MEL-5, luciferase, single point. AID 588334, 2011. activation, % at 12.5 µM. actives 0.75% (n = 300,000). SK-MEL-5 TRPM1-promoter luciferase, 24 h; % of positive control, neutral wells = 0;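 active = mean activation of at least 80% with every replicate also reaching 80%; inconclusive = mean reaches 80% but some replicate falls short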;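 note: 0% = neutral control wells and 100% = parthenolide positive control wells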
The depositor's hits bear a star; u = inconclusive; x = not tested or not shown; ! = a repeat was not active. The list is not random: actives were taken first. Their share in the collection is about 3.8%.

SMILES	HSF1 activator	esBAF inh	Wnt act	HSF1 inh	MITF act
CCCCNc1ccc2c(c1)C1CC2CCN1C(=O)OCc1ccccc1 (stereo unspecified)	x	100.4*	10.7	x	125.5*
CC1CC(C)CN(C(=O)CNC(=O)c2sc3ccccc3c2Cl)C1 (stereo unspecified)	x	23.0	11.8	x	64.4
Cc1ccc(NC(=O)c2cc(=O)c3ccccc3o2)cc1	24.0	56.5*	u	2.9	40.7
C[C@@H]1CCCCO[C@H](CN(C)S(=O)(=O)c2cn(C)cn2)[C@H](C)CN([C@@H](C)CO)C(=O)c2cc(NC(=O)Cc3ccccc3)ccc2O1	x	5.3	x	x	x
C[C@H](NC(=O)C[C@H]1C[C@@H]2c3cc(NC(=O)c4cccnc4)ccc3O[C@@H]2[C@@H](CO)O1)c1ccccc1	x	2.8	x	x	x
O=C(Nc1ccc(Br)cc1)N1CCc2ccccc2C1	u	x	19.9	33.2	59.6
O=C(CSc1nc2ccccc2n1CC(=O)N1CCCCC1)N1CCCCC1	-16.6	-1.9	2.6	5.9	-1.7
CC(=O)c1cccc(Nc2nc(-c3ccccc3)cs2)c1	23.5	7.4	20.8	5.2	130.0*
COc1cc(NC(=O)c2ccc(N)nc2)cc(C(=O)Nc2cccc(C(F)(F)F)c2)c1	8.8	45.2*!	-1.6	9.5	34.6
NC(=N\N=Cc1ccccc1)/C(N)=N/N=Cc1ccccc1	x	49.7*	-3.9	x	x
COc1ccc(NC(=O)C2CCCN(c3ncccn3)C2)cc1 (stereo unspecified)	3.8	32.9	9.4	5.2	51.7
O=C(Nc1ccc2c(c1)OCO2)C1CC(c2ccccc2Cl)=NO1 (stereo unspecified)	17.1	64.0*	x	-10.6	43.8
Cc1occc1C(=O)O/N=C(\N)c1ccc(Cl)cc1	57.6*	64.1*	63.4*	23.0	x
CC(NC(=O)CCCCCN1C(=O)c2ccccc2C1=O)c1ccc2c(c1)CCCC2 (stereo unspecified)	33.2	0.3	-3.2	15.3	5.0
C#Cc1cccc(NC(=O)c2ccc(Cl)cc2Cl)c1	u	52.6*	22.2	8.8	93.7*
CCOC(=O)c1ccc(NC(=O)N2CCc3ccccc3C2)cc1	-33.0	9.3	3.8	-26.8	22.0
NS(=O)(=O)c1ccc(CCNC(=O)c2ccc([N+](=O)[O-])s2)cc1	93.7*	-1.5	-1.3	44.0	-57.1
CN1[C@@H]2c3ccc(-c4cccc(F)c4)c(=O)n3C[C@H]1[C@H](CO)[C@H]2C(=O)Nc1nccs1	x	3.0	x	x	x
[O-][N+](=Cc1ccccc1)c1ccc(Cl)cc1	x	x	37.6*	x	71.2
COc1ccc(Nc2nc(-c3c[nH]c4ccccc34)cs2)cc1	29.8	x	39.9*	0.4	26.0
Cc1ccc(NC(=O)Nc2ccnc(-c3cccnc3)n2)cc1	x	x	54.8*	x	-3.3
Cc1nc(NC(=O)CN2CCOCC2)sc1-c1ccccc1	32.8	50.0*	13.9	23.3	53.5
Cc1nc2cc(-c3cccc(F)c3)nn2c(N2CCN(C(=O)c3ccco3)CC2)c1C	14.6	42.8*	x	9.5	25.0
Cc1ccc(NC(=O)c2cc(C)n(-c3ccccc3)c2C)cc1	-83.2	x	-10.6	-81.5*	-50.4
C[C@H]1CCCCO[C@H](CN(C)Cc2ccc(C(=O)O)cc2)[C@@H](C)CN([C@@H](C)CO)C(=O)c2cc(NC(=O)Nc3ccc(C(F)(F)F)cc3)ccc2O1	x	-3.9	x	x	x
SMILES	HSF1 activator	esBAF inh	Wnt act	HSF1 inh	MITF act
CCOC(=O)c1ccc(NC(=O)N2CCc3ccccc32)cc1	44.3	68.4*	40.3*	37.0	73.4
Cc1cccc(CS(=O)(=O)Cc2ccc(C(=O)NCc3cccs3)o2)c1	-79.2	-6.8	-0.1	-71.5*	-9.7
CC(C)NC(=O)N(C)C[C@@H]1Oc2ccc(NC(=O)Nc3cccc4ccccc34)cc2CC(=O)N([C@H](C)CO)C[C@@H]1C	x	-2.0	x	x	x
[O-]/[N+](=C/c1ccc(F)cc1)c1ccc(Cl)cc1	30.5	x	x	26.8	49.6
COC(=O)c1sc2nc(-c3ccco3)ccc2c1N	55.8*	-21.5	x	38.6	x
O=C(C[C@H]1CC[C@H](NC(=O)Nc2ccccc2)[C@H](CO)O1)NCc1cccc(F)c1	x	4.5	x	x	x
CC(C)[C@H](N)C(=O)NC[C@H]1CC[C@H](C(=O)N[C@@H](Cc2ccccc2)C(=O)O)CC1	-69.3	0.2	-1.5	-63.0*	12.1
